Inconclusive results are not listed. A number with no mark means an inactive call. Activity calls are given as the source filed them. Calls follow the shape of the dose curve; as a rule, active = well fitted inhibition curve with a large enough effect; inconclusive = small, poorly fitted or top-dose-only effect; inactive = flat fitted curve, though single readings scatter.
Assay: CHOP2 Reporter Counterscreen Assay for Inhibitors of Ubiquitin-specific Protease USP2a;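 also: activated enterokinase alone at 50 pM in a cell-free format rather than USP2a or CHOP2; nearly all actives have a fitted effect of over 55% in size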
Details: purified enterokinase, fluorogenic substrate, 485/531 nm; series mostly up to 38.3 µM; activity change, negative = inhibition: at the top concentration
In short: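 Fluorescence (485/531 nm) read 10 min after adding 25nM reporter substrate to 50 pM activated EK preincubated 30 min RT with compound; Tris pH 8.0/CaCl2/CHAPS buffer. Data normalized to buffer-alone inhibition; concentration-response curves fitted.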
% is scaled to controls: 0 for no effect and ±100 for the full control effect; potency is read from the fitted curve at half-maximal effect.

SMILES | activity change, negative = inhibition | Potency
CCn1c(SCC(=O)NCCc2ccccc2)nnc1-c1cccs1 | 2.03% | 
N#Cc1c(-c2cccs2)nc(SCc2ccc(Cl)cc2)[nH]c1=O | -21.8% | 
CCC1SC2=NC(C)=C(C(=O)OCCOC)C(c3ccc(C(=O)OC)cc3)N2C1=O (stereo not given) | 0.0445% | 
O=C(NC1CCCCC1)C(c1ccco1)N(C(=O)c1csnn1)c1cccc(F)c1 (stereo not given) | -1.19% | 
C=CCn1c(NCc2cc(C)ccc2O)nc2ccccc21 | 2.52% | 
COc1ccc(C(=O)C[N+]2(C)CCOCC2)cc1 | 6.58% | 
O=C(O)c1cc(N2N=C(C(F)(F)F)/C(=C/C=C/c3ccco3)C2=O)ccc1Cl |  | 3.98 µM (active)
CC(=O)O[C@H]1[C@H](O)[C@H](Oc2c(O)c(C)c3c4c2[C@@H](C)CC[C@@H]4[C@@H](C)C[C@H]3C=C(C)C)O[C@@H](C)[C@H]1O | 0.217% | 
Cc1ccc(C(=O)Nc2nnc(CC(=O)N/N=C/c3ccc(O)c(O)c3)s2)cc1 |  | 2.82 µM (active)
Cc1cc(Cl)ccc1NC(=S)NCCCN1CCCC1=O | 3.77% | 
Cc1ccc(N(CC(=O)Nc2ccc(S(=O)(=O)N3CCOCC3)cc2)S(C)(=O)=O)cc1C | 2.83% | 
CN(C)S(=O)(=O)c1cccc(NC(=S)NNC(=O)c2cc3ccccc3cc2O)c1 | -15.3% | 
Cc1cccc(NCc2nc(-c3ccccc3)no2)c1 | -1.33% | 
CCCCOC1(c2ccccc2)NC(=S)NN=C1c1ccccc1 (stereo not given) | -0.372% | 
COc1ccc(CN(Cc2cc3cc(C)ccc3[nH]c2=O)C(=O)N(C)C)cc1 | -2.81% | 
Cc1ccc(Nc2cc(C)nc(NCc3ccccc3)n2)cc1 | -2.96% | 
CCCC(c1nnnn1Cc1ccc(OC)cc1)N1CCC(C(N)=O)CC1 (stereo not given) | 1.02% | 
CCOc1ccc(NC(=O)c2cccc(-n3cnnn3)c2)cc1 | 7.23% | 
COC(=O)c1nnn(-c2nonc2N)c1CSc1ccccn1 | 0.244% | 
COc1cc(OC)cc(-c2c(C#Cc3ccsc3)c3cc(-c4ccc(OC)c(OC)c4)ccc3n2C)c1 | 5.46% | 

SMILES | activity change, negative = inhibition | Potency
Cc1ccc(NC(=O)CSc2nc(O)cc(=O)n2-c2ccc(C)cc2)cc1 | -0.867% | 
CCOC(=O)C(C)Sc1nnc(Cn2c(=O)sc3ccccc32)n1-c1ccccc1 (stereo not given) | -1.3% | 
NS(=O)(=O)c1ccc(NC(=O)CN2CCCCC2)cc1 | 0.546% | 
COC(=O)CCC(=O)Nc1sc2c(c1C#N)CCCC2 | -2.49% | 
CCOc1ccc(S(=O)(=O)N(CC(=O)O)c2ccccc2)cc1 | 2.04% | 
O=C(COC(=O)/C=C/c1ccc(Cl)cc1)NC1CC1 | 1.41% | 
COCCN1Cc2cccc(C(=O)N3CCN(c4cc(C)ccc4C)CC3)c2C1=O | -2.08% | 
Cc1ccc(C(=O)Oc2coc(CSc3nnc(NC(=O)c4cccs4)s3)cc2=O)cc1 |  | 3.16 µM (active)
N=c1sccn1CC(=O)Nc1ccc(S(=O)(=O)N2CCOCC2)cc1 | 10.2% | 
Cc1cc(C)cc(OCC(=O)Nc2ccc(N3CCCC3)cc2)c1 |  | 10 µM (active)
NS(=O)(=O)c1ccc(NC(=O)/C=C/c2cn(-c3ccccc3)nc2-c2cccc(Cl)c2)cc1 | -9.99% | 
COC(=O)CSc1nnc(NC(=O)C2CC(=O)N(c3ccc(F)cc3)C2)s1 (stereo not given) |  | 10 µM (active)
COc1ccc(OC)c(Nc2ccc(Nc3cc(OC)ccc3OC)nn2)c1 | -0.301% | 
CCOc1cc(/C=C2\C(=O)N(c3nc(-c4ccc(Br)cc4)cs3)N=C2c2ccccc2)ccc1O |  | 4.47 µM (active)
Cc1ccc(S(=O)(=O)Nc2cc(C)c(O)c(S(=O)(=O)c3ccc(C)cc3)c2)cc1 | -2.45% | 
CCOc1cc(/C=C/c2nc3cc(C)c(C)cc3s2)ccc1OCC(=O)N1CCOCC1 | 2.17% | 
COc1cc(C)ccc1OCCOc1cc(C)ccc1Cl | 0.822% | 
O=C(COc1ccccc1)N1CCN(C(=O)Cc2ccccc2)CC1 | 1.53% | 
O=C(CNC(=O)c1ccco1)Nc1ccc(S(=O)(=O)N2CCCC2)cc1 | 3.16% | 
Cc1ccc(NC(=O)c2onc(C)c2Cl)cc1 | -0.102% | 
